The record followed here is the supplement of paper PMC12808144.

Assay [1] concerns Mel-DCC-11. As to the kind of experiment: cell viability relative to DMSO control (fraction of DMSO control); higher = less cytotoxic, active = 0.5 or less. To be noted: 1 µM; 120 h. In outline:
(§1)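 Luminescence from ATPlite 1step was read after 120 h in 384-well plates carrying 315 approved anti-cancer drugs (TargetMol), acoustically pre-spotted to give 1 µM in duplicate. Cells were seeded in 40 µl per well: 2500/well NHEM-hTERT immortalized melanocytes and 1500/well patient-derived Mel-DCC-11 and Mel-DCC-11-R, its resistant subline, which was assayed alone and with 8 µM of its selecting drug. Viability was normalised to vehicle-treated controls and averaged across duplicate wells.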

Assay [2] concerns NHEM-hTERT. Described as above. The following applies: 1 µM; 120 h. In outline:
as §1

A number with no mark means an inactive call.

For the compound `CN(C)CCOc1ccc(/C(=C(/CCCl)c2ccccc2)c2ccccc2)cc1.O=C(O)CC(O)(CC(=O)O)C(=O)O` [Toremifene citrate], the cell viability in assay [1] was 1.61; in assay [2] it was 0.992.
For `CNC(=O)c1c(C)oc2cc(Oc3ncnc4cc(OC)c(OC)cc34)ccc12` [Fruquintinib] the same measures were 1.34 and 0.982.
Consider `O=C(O)C1CSCN1` (stereo unspecified) [Thioproline], for which the cell viability was 1.09 in assay [1] and 1.17 in assay [2].
For `Cc1nc(Nc2ncc(C(=O)Nc3c(C)cccc3Cl)s2)cc(N2CCN(CCO)CC2)n1.O` [Dasatinib monohydrate] the same measures were 1.22 and 0.506.
For `CN1CCN(c2ccc3nc(-c4c(N)c5c(F)cccc5[nH]c4=O)[nH]c3c2)CC1` [Dovitinib] the same measures were 1.11 and 0.972.
For `Cn1cnc2c(F)c(Nc3ccc(Br)cc3F)c(C(=O)NOCCO)cc21` [Binimetinib], the cell viability was 0.195 (active) in assay [1] and 0.934 in assay [2].
For `Cl.N=C1CCCN1Cc1[nH]c(=O)[nH]c(=O)c1Cl.O=c1[nH]c(=O)n([C@H]2C[C@H](O)[C@@H](CO)O2)cc1C(F)(F)F.O=c1[nH]c(=O)n([C@H]2C[C@H](O)[C@@H](CO)O2)cc1C(F)(F)F` the same measures were 1.27 and 0.967.
As to `O=C([O-])CCCc1ccccc1.[Na+]` [Sodium Phenylbutyrate], the figures for the cell viability in assay [1] and in assay [2] were 1.12 and 1.1, respectively.
Take `COc1ccc2[nH]cc(CCNC(C)=O)c2c1` [Melatonine]: the cell viability in assay [1] is 0.874; in assay [2] it was 0.936.
Regarding `COC(=O)[C@]12CCC(C)(C)C[C@H]1[C@H]1C(=O)C=C3[C@@]4(C)C=C(C#N)C(=O)C(C)(C)[C@@H]4CC[C@@]3(C)[C@]1(C)CC2` [Bardoxolone Methyl], the values for the cell viability in assay [1] and in assay [2] were 0.711 and 0.0925 (active), respectively.
For `COC(=O)N[C@@H](C)CNc1nccc(-c2cn(C(C)C)nc2-c2cc(Cl)cc(NS(C)(=O)=O)c2F)n1` [Encorafenib] the same measures were 0.236 (active) and 0.972.
For `CC(C)CN(C[C@@H](O)[C@H](Cc1ccccc1)NC(=O)O[C@H]1CCOC1)S(=O)(=O)c1ccc(N)cc1` [Amprenavir], in that order: 0.769 and 0.952.
For `CC[C@]1(O)C[C@H]2CN(CCc3c([nH]c4ccccc34)[C@@](C(=O)OC)(c3cc4c(cc3OC)N(C=O)[C@H]3[C@@](O)(C(=O)OC)[C@H](OC(C)=O)[C@]5(CC)C=CCN6CC[C@]43[C@@H]65)C2)C1.O=S(=O)(O)O` [Vincristine sulfate] the same measures were 0.517 and 0.642.
On to `CN(C)c1nc(N(C)C)nc(N(C)C)n1` [Altretamine], for which the figures for the cell viability in assay [1] and in assay [2] were 0.88 and 0.945, respectively.
For `Nc1c2ccccc2nc2ccccc12` [Aminacrine], in that order: 1.43 and 0.915.
For `Cl.N=c1ccn2c(n1)O[C@H]1[C@H](O)[C@@H](CO)O[C@H]12` [Cyclocytidine hydrochloride], in that order: 0.737 and 0.845.
For `CCCCCCCCCCCCCC(=O)[O-].CCCCCCCCCCCCCC(=O)[O-].N[C@@H]1CCCC[C@H]1N.[Pt+2]` [Miriplatin] the same measures were 1.11 and 1.03.
For `O=[N+]([O-])c1cncn1CCN1CCOCC1` [Nimorazole], the cell viability in assay [1] is 1.13; in assay [2] it was 1.14.
With `CN(C)C/C=C/C(=O)Nc1cc2c(Nc3ccc(F)c(Cl)c3)ncnc2cc1O[C@H]1CCOC1` [Afatinib], the results for the cell viability in assay [1] and in assay [2] were 0.77 and 1.01, respectively.
For `CO[C@H]1C(=O)[C@]2(C)[C@@H](OC)C[C@H]3OC[C@@]3(OC(C)=O)[C@H]2[C@H](OC(=O)c2ccccc2)[C@]2(O)C[C@H](OC(=O)[C@H](O)[C@@H](NC(=O)OC(C)(C)C)c3ccccc3)C(C)=C1C2(C)C` [Cabazitaxel], in that order: 0.81 and 0.692.
For `CC1(C)CCC(C)(C)c2cc(NC(=O)c3ccc(C(=O)O)cc3)ccc21` [Tamibarotene], the results for the cell viability in assay [1] and in assay [2] were 1.17 and 1.09, respectively.
For `CCN1CCN(Cc2ccc(Nc3ncc(F)c(-c4cc(F)c5nc(C)n(C(C)C)c5c4)n3)nc2)CC1` [Abemaciclib] the same measures were 0.405 (active) and 0.921.
Turning to `CN(Cc1cnc2nc(N)nc(N)c2n1)c1ccc(C(=O)N[C@@H](CCC(=O)O)C(=O)O)cc1` [Methotrexate], the results for the cell viability in assay [1] and in assay [2] were 1.04 and 0.976, respectively.
For `O=c1cc(-c2ccc(O)cc2)oc2cc(O)cc(O)c12` [Apigenin], in that order: 1.07 and 1.09.
For `CO[C@H]1C[C@@H]2CC[C@@H](C)[C@@](O)(O2)C(=O)C(=O)N2CCCC[C@H]2C(=O)O[C@H]([C@H](C)C[C@@H]2CC[C@@H](OC(=O)C(C)(CO)CO)[C@H](OC)C2)CC(=O)[C@H](C)/C=C(\C)[C@@H](O)[C@@H](OC)C(=O)[C@H](C)C[C@H](C)/C=C/C=C/C=C/1C` [Temsirolimus], in that order: 1.38 and 0.758.
As for `Nc1ncn([C@@H]2O[C@H](CO)[C@@H](O)[C@H]2O)c(=O)n1` [Mylosar], the values for the cell viability in assay [1] and in assay [2] were 1.17 and 0.874, respectively.
For `Cc1coc2c1C(=O)C(=O)c1c-2ccc2c(C)cccc12` [Tanshinone I], in that order: 0.753 and 0.983.
For `C#C[C@]1(O)CC[C@H]2[C@@H]3CCc4cc(OC5CCCC5)ccc4[C@H]3CC[C@@]21C` [Quinestrol], in that order: 0.908 and 0.894.
